# Assay results taken from PubChem BioAssay.
# Activity calls are given as the source filed them.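 How the source made its calls: active means inhibition at or above 50% relative to wild type and mutant plate controls; inactive means inhibition below 50%.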
# Experiment: loss of swimming-algae plug formation – whole organism, Chlamydomonas reinhardtii, WT vs cilia-less mutant, absorbance, 96-well, primary screen (AID 463189);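 further: 0% = wild type cc124 cells in DMSO and 100% = ciliumless bld1 mutant cells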
# Details: Chlamydomonas reinhardtii gravitaxis, OD600 absorbance, 2 days; at 10 µM; active compounds read high
row,SMILES,inhibition
1,CN[C@H](CC(C)C)C(=O)N[C@H]1C(=O)N[C@@H](CC(N)=O)C(=O)N[C@H]2C(=O)N[C@H]3C(=O)N[C@H](C(=O)N[C@H](C(=O)O)c4cc(O)cc(O)c4-c4cc3ccc4O)[C@H](O)c3ccc(c(Cl)c3)Oc3cc2cc(c3O[C@@H]2O[C@H](CO)[C@@H](O)[C@H](O)[C@H]2O[C@H]2C[C@](C)(N)[C@H](O)[C@H](C)O2)Oc2ccc(cc2Cl)[C@H]1O,15.1% (inactive)
2,COc1cc(C(O)CO)ccc1OS(=O)(=O)O (centres undefined),-4.77% (inactive)
3,CCCN(CCC)CCc1cccc2c1CC(=O)N2,4.03% (inactive)
4,O=C1OC(=O)C2C3CCC(O3)C12 (centres undefined),2.39% (inactive)
5,N=C(N)SCCc1ccc(CCSC(=N)N)cc1,9.2% (inactive)
6,COc1ccccc1N1CCN(CCN2C(=O)CC3(CCCC3)CC2=O)CC1,-4.14% (inactive)
7,NC(=O)CC[C@H](N)C(=O)O,-13.2% (inactive)
8,CC(C)(Sc1ccc(CCN(CCCCC2CCCCC2)C(=O)NC2CCCCC2)cc1)C(=O)O,-0.647% (inactive)
9,CC(C)C(=O)Nc1ccc([N+](=O)[O-])c(C(F)(F)F)c1,-17.5% (inactive)
10,O=S(=O)(O)C1CCNCC1,1.98% (inactive)
11,C[N+](C)(CCCCCC[N+](C)(C)CCCN1C(=O)c2cccc3cccc(c23)C1=O)CCCN1C(=O)c2cccc3cccc(c23)C1=O,101% (active)
12,CC(C)C[C@H](NC(=O)C1OC1C(=O)O)C(=O)NCCCCN=C(N)N (some centres undefined),-4.58% (inactive)
13,Cc1cccc(C)c1OCC(N)C(C)C (centres undefined),9.25% (inactive)
14,O=c1[nH]c2cc(Cl)c(Cl)cc2[nH]c1=O,5.88% (inactive)
15,CCN(CC)C(=S)SSC(=S)N(CC)CC,12.2% (inactive)
16,O=C(O)C1CCCNC1 (centres undefined),-1.36% (inactive)
17,Cc1nc2n(c(=O)c1CCN1CCC(c3noc4cc(F)ccc34)CC1)CCCC2,2.59% (inactive)
18,Cn1cnc2c(NCc3ccccc3)nc(NCCO)nc21,5.79% (inactive)
19,Nc1c2c(nc3ccccc13)CCCC2O (centres undefined),2% (inactive)
20,C/C(=C\c1ccc(C(=O)O)cc1)c1ccc2c(c1)C(C)(C)CCC2(C)C,9.5% (inactive)
21,CC(C)NNC(=O)c1ccncc1,2.86% (inactive)
22,CC(=O)N1CCN(c2ccc(OC[C@H]3CO[C@](Cn4ccnc4)(c4ccc(Cl)cc4Cl)O3)cc2)CC1,74.8% (active)
23,O=C(O)[C@H]1NCCC[C@H]1C(=O)O,-0.478% (inactive)
24,CCOC(=O)c1cnc2c(cnn2CC)c1NN=C(C)C,7.54% (inactive)
